Screening data (PubChem BioAssay)
KDM5B inh = inhibitors of human KDM5B histone demethylase | KDM5B demethylase, FDH-coupled NADH fluorescence (FDH is formaldehyde dehydrogenase) | Potency, µM (doses to about 57.7 µM), actives largely listed as inhibitors | 2.6% of 220,000 active | AID 1347165; active = well fitted inhibition curve with a large enough effect; also: nearly all actives have a fitted effect of over 70% in size
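Compound dilutions met 200 nM (final) KDM5BΔAP for 10 min at room temperature before substrate addition. The substrate mix held 12.5 µM H3K4me3 with cofactors 25 µM α-ketoglutarate and 50 µM Fe²⁺. NADH signal gain over 30 min defined activity.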
Hits are given with their value; . = inactive; ! = a repeat was not active. This is one part of a sample in which hits are shown more often than they occur.

SMILES | KDM5B inh
N#Cc1nc(-c2ccc([N+](=O)[O-])cc2)oc1N1CCCC1 | .
Cc1ccc(Cc2nc3ccccc3nc2SCC(=O)N2CCNC2=O)cc1 | .
COCCN1C(=O)c2cccn2CC1CNC(=O)c1nccc2ccccc12 (stereo not given) | .
CN(Cc1nc2ccccc2[nH]1)S(=O)(=O)c1ccc(Cl)cc1C(F)(F)F | .
CN1C(=O)c2cccn2CC1CNC(=O)NC1CCCC1 (stereo not given) | .
COc1ccc(-c2cc3c(=O)n(CCNC(=O)c4sccc4C)ccn3n2)cc1 | 25µM
CC(C)NC(=O)N1CCC(c2noc(-c3ccccc3)n2)C1 (stereo not given) | .
C[S+](=O)([O-])c1cccc(NC(=O)Cc2c[nH]c3ncc(-c4ccccc4)cc23)c1 | 32µM
O=C(Nc1ccc(SC(F)F)cc1)c1cc(-c2ccccc2)nc2ccccc12 | .
O=C(NCc1nnc2c(-c3nc(C4CC4)no3)cccn12)C1CC1 | 22.4µM
CC(C)(C)NC(=O)C(F)(F)C(F)(F)C(=O)NC(C)(C)C | .
O=S(=O)(c1ccc(OC(F)(F)F)cc1)N1CCN(Cc2ncc(-c3ccccc3)o2)CC1 | .
COc1ccccc1-c1ccnc(-c2nnc(C)n2CCN2CCOCC2)c1 | 40µM
O=C(Nc1ccc([C@@H](O)[C@H]2COCC(=O)N2Cc2ccc(C(F)(F)F)cc2)cc1)c1ccco1 | .
CN(C)c1ncnc2sc3c(c12)CCN(S(=O)(=O)c1ccccc1)C3 | .
CCc1nnc(CN(CC)C(=O)c2ccc3nc(-c4ccccc4)cn3c2)o1 | 28µM
Cc1ccc(C(=O)NCc2nnc3ccc(-c4ccc(C)c(C)c4)nn23)s1 | 28µM
Cc1cccc(S(=O)(=O)N2CCCN(C)c3ccccc32)c1 | .
CCCNC(=O)N1CCOC[C@H](Oc2ccc(OC)cc2)C1 | .
O=C(Nc1ccccc1-c1ccccc1)c1ccc(Cl)cc1 | .
CCS(=O)(=O)NC(C)C(=O)O (stereo not given) | .
CN(Cc1nc(-c2ccncc2)no1)C1CCC2(CCNCC2)CC1 | .
Cc1ccc2c(C(=O)NCCc3cccnc3)cc(NC(=O)C(C)C)cc2n1 | 20µM
COC(=O)CNC(=O)c1ccc2ccccc2c1 | .
Cc1cn(CC(=O)N2CCc3nc(-c4cn[nH]c4)[nH]c3C2)c(=O)[nH]c1=O | .
SMILES | KDM5B inh
O=C1CC2(CCN(CC3CCNC3)C2)Nc2ccccc2N1 (stereo not given) | 112µM
Oc1c(Cl)cccc1C=Nc1cc(C(F)(F)F)ccc1Oc1ccc(Cl)cc1 | .
NC(=O)c1ccc(Nc2cnc3ccc(-c4ccccc4)nn23)cc1 | .
Cc1cccc(-c2ocnc2C(=O)N2CCN3CCS(=O)(=O)N(C4CC4)C(=O)C3C2)c1 (stereo not given) | .
CCNC(=O)NC(=O)CN(CCC1CCCCC1)CC(N)=O | .
Cc1nc(-c2c3n(c(=O)n(CC(=O)NCc4ccccc4Cl)c2=O)CCCCC3)no1 | .
CCOc1ccc(/C=C(\C#N)C(=O)c2ccc(C)cc2)cc1OC | .
O=C1CCC(C(=O)N2C[C@@H](COCC3CC3)[C@H](c3ccccn3)C2)=NN1 | .
O=C(Nc1ccc(S(=O)(=O)N2CCC(Cc3ccccc3)CC2)cc1)C1=COCCO1 | .
O=C(Nc1ccc2c(c1)OCCO2)N1CCC(Cc2nc(-c3cccnc3)n[nH]2)C1 (stereo not given) | .
Cc1cc(CN(C)Cc2ccc(F)cc2)no1 | .
Cn1c(=O)[nH]c(=O)c2c1nc(N1CCN(Cc3ccc(Cl)cc3)CC1)n2Cc1ccccc1F | .
O=C(NCc1ccc(Cl)cc1)c1ccn2nccc2c1 | 35.5µM
CCc1noc(-c2ccn3c(CNC(=O)c4cccc(F)c4)nnc3c2)n1 | .
COc1cccc(C(=O)OCc2nc3ccccc3o2)c1O | .
COCCNC(=O)c1cc(C)nc2onc(C3CCNC3)c12 (stereo not given) | .
COc1ncccc1-c1nccc2c(=O)cc(-c3ccncc3)oc12 | .
COc1ccc(Cl)cc1NC(=O)C(CC(C)C)N1Cc2ccccc2C1=O (stereo not given) | .
Cc1nn(Cc2ccccc2Cl)c(C)c1NC(=O)NC1CCCC1 | .
COc1ccc(-c2cc(-c3ccc(CO)cc3)cn3cncc23)cc1 | 3.98µM
O=C(c1cc(Br)cn2ccnc12)N1CCOCC1 | 28.2µM!
O=C(c1cc(-c2ccc(Br)cc2)on1)N1CCOCC1 | .
COc1cccc(-c2cccc(C(=O)O)c2)c1 | .
CCCCNC(=O)C1c2ccccc2C(=O)N(CCOC)C12CCCCC2 (stereo not given) | .
O=c1[nH]c(N2CCOCC2)nc2c1CCN(Cc1ccc(Cl)c(F)c1)CC2 | .
SMILES | KDM5B inh
COc1ccc2[nH]c3c(c2c1)CCNC31CCN(C(=O)c2cc(C)[nH]n2)CC1 | .
Cc1noc(-c2ccc3c(c2)OCO3)c1C(=O)NCCc1cccc(Cl)c1 | 28µM
Cc1ccc([S+](=O)([O-])c2nnn3c2nc(NC2CC2)c2ccccc23)cc1 | .
CCc1nc2c(c(-c3ccc(OC)cc3)n1)CCN(C(=O)c1ccc3c(c1)OCO3)CC2 | .
O=C(COC(=O)CCc1nc2ccccc2s1)Nc1ccccc1C(=O)c1ccccc1 | .
Cn1ncc2c(C(=O)N3CCCC3)cc(C(C)(C)C)nc21 | .
CC(C)(C)c1ccc(C(=O)Nc2ccccc2)cc1Br | .
COc1cccc(NC(=O)c2c(C)oc3nc(C)nc(N4CCCC4)c23)c1 | .
CCC(C)NC(=O)c1snnc1-c1ccc(OC)cc1 (stereo not given) | .
CC(=O)N1CCC2(CC1)CCN(c1ncccc1C#N)CC2CO (stereo not given) | 32µM
Cc1ccoc1C(=O)NCc1ccnc(OCC(F)(F)F)c1 | .
O=C(CCc1cccc(Cl)c1Cl)NC1CCN(C2CC2)C1 (stereo not given) | .
O=Cc1cccn1-c1ccc(F)cc1F | .
CC(C)C[C@@H]1N[C@H](C(=O)NCC2CC2)Cc2cn(Cc3ccncc3)c3cccc1c23 | .
COc1cccc2c(Nc3cccc(O)c3)cc(C)nc12 | .
CCNC(=O)CC1C(=O)N(c2cccc(C)c2)C(=O)N1CCC(C)C (stereo not given) | .
Cc1cc(C(=O)N2CCN(C(=O)C(C)C)CC2)c2ccccc2n1 | .
C[C@H](O)c1onc(-c2ccc(F)cc2)c1C(=O)N1CCCC1 | .
COc1ncccc1-c1cc(C(=O)N2CCOCC2)c2c(c1)ncn2C | .
O=C(Cn1cnc2cc(F)ccc2c1=O)N(Cc1cccs1)c1ccc2c(c1)OCCO2 | .
COCCN1CCOC2(CCN([S+](=O)([O-])c3ccccc3C)CC2)C1=O | .
COc1ccc(NC(=O)CCn2ccn3nc4c(c3c2=O)CCCC4)cc1OC | .
